Bioassay records: PubChem BioAssay, National Center for Advancing Translational Sciences (NCATS)
Shown are actives, neighbours in structure and some others; about 12% of the full set was active somewhere.
HP1b binding inh: HTS for Inhibitors of HP1-beta Chromodomain Interactions with Methylated Histone Tails; AlphaScreen HP1-beta / biotin-H3K9me3 peptide binding; Chromobox protein homolog 1 (Homo sapiens), P83916; Potency, µM (titrated, usually from 114 µM), usual class: inhibitors; 390,000 tested, 0.56% active; further: nearly all actives have a fitted effect of over 70% in size
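HP1-beta protein (50 nM final) preincubated 30 min at room temperature with biotinylated H3(1-18)K9me3 peptide (50 nM) in PBS pH 7.4, 0.01% Tween-20, then compound added for 30 min. AlphaScreen streptavidin donor/nickel chelate acceptor beads (10 ug/mL final), 30 min dark, luminescence read.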
G9a block: qHTS Assay for Inhibitors of Histone Lysine Methyltransferase G9a; Histone-lysine N-methyltransferase EHMT2 (Homo sapiens), Q96KQ7; G9a H3K9 monomethylation, AlphaScreen, 2 h; Potency, µM (series often up to 102 µM), actives largely listed as inhibitors; 350,000 tested, 8.8% active; further: nearly all actives have a fitted effect of over 75% in size
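Using a bead-based AlphaScreen, monomethylated H3K9 product from 2 h room-temperature reactions (G9a 20 nM, peptide 500 nM, SAM 20 uM) was detected with 0.5 ug/mL rabbit anti-H3K9me1 antibody.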
Sfp inh: qHTS Assay for Inhibitors of Bacillus subtilis Sfp phosphopantetheinyl transferase (PPTase). Potency, µM, most hits filed as inhibitors. 4'-phosphopantetheinyl transferase ffp (Bacillus subtilis), Q9F4F7. 310,000 tested, 3.5% active. Biochemical Sfp PPTase activity, qHTS;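 further: the enzyme is Sfp with the accession as filed and its product quenches rhodamine fluorescence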
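Step 1, compound plus 15 nM Sfp-PPTase, 15 min, room temperature. Step 2, add rhodamine-CoA (5 uM) and BHQ-2-YbbR (12.5 uM). Step 3, read 525/598 nm fluorescence at 0 and 30 min.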
BAZ2B block: qHTS Assay for Inhibitors of BAZ2B; AlphaScreen BAZ2B-H3K14Ac peptide displacement; Potency, µM (highest dose often 114 µM), usual class: inhibitors; 360,000 tested, 4.4% active; Bromodomain adjacent to zinc finger domain protein 2B (Homo sapiens), Q9UIF8; further: nearly all actives have a fitted effect of over 60% in size
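Inhibition is scored as reduced AlphaScreen emission. The BAZ2B/b-H3(5-23)K14Ac complex (50 nM each) in PBS pH 7.4, 0.01% Tween-20 meets compound (up to 110 uM) for 30 min at RT before bead addition.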
JMJD2A Tudor inh: qHTS Assay for Inhibitors of JMJD2A-Tudor Domain; AID 504339, 2011; Lysine-specific demethylase 4A (Homo sapiens), O75164; Potency, µM (highest dose often 114 µM), most hits filed as inhibitors; AlphaScreen JMJD2A-Tudor / H3K4me3 peptide binding; 390,000 tested, 4.4% active; further: nearly all actives have a fitted effect of over 50% in size
Target sequence (O75164 whole entry, looked up, the tested form may be a part): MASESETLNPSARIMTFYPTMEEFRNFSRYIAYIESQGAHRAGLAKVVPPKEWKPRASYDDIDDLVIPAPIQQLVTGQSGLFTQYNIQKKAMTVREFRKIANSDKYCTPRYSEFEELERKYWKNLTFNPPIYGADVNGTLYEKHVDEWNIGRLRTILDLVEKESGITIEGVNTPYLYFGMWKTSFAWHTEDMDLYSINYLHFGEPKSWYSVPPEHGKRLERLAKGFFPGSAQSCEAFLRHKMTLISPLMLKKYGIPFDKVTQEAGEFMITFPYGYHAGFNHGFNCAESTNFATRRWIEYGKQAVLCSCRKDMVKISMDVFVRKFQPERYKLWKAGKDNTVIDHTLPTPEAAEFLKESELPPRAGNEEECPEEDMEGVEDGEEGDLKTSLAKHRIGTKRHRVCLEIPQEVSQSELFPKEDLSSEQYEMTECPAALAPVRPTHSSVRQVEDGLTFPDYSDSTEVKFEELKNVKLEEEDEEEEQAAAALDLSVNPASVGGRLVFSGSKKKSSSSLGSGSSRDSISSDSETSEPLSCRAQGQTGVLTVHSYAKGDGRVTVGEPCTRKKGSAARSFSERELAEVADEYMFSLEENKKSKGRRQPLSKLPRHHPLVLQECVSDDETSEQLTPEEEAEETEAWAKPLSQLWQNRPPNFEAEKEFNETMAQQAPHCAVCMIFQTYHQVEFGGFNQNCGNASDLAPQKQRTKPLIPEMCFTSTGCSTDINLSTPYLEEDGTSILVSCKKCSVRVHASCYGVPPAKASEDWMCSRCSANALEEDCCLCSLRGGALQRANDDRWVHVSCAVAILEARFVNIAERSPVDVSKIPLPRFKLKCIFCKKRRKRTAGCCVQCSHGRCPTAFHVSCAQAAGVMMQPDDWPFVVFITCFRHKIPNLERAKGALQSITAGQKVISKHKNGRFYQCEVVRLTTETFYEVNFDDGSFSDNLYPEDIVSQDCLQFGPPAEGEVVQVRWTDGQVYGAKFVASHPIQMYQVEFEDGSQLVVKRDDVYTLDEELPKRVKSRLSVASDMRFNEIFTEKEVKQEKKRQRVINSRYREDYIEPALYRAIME
Sfp PPTase conf: Confirmation qHTS Assay for Inhibitors of Bacillus subtilis Sfp phosphopantetheinyl transferase (PPTase); shares compounds with Sfp inh; Sfp PPTase enzymatic assay, qHTS titration; Potency, µM (series often up to 114 µM), usual class: inhibitors; 380 tested, 79% active; AID 2701, 2010
Sfp PPTase gel: Gel-Based Assay for Inhibitors of Bacillus subtilis Sfp phosphopantetheinyl transferase (PPTase). AID 2707, 2010. shares compounds with Sfp inh. Potency, µM, usual class: inhibitors. purified Sfp, gel-based phosphopantetheinylation read-out. 210 tested, 20% active;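 active means potency below 100 µM; inconclusive means dose-dependent response but potency above 100 µM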;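 further: potency is an IC50 for inhibitors of Sfp transfer activity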
Hits are given with their value; . = inactive; ? = inconclusive; / = no result shown; [ ] = remark or other dose. Unless noted, the call rests on the fitted dose curve; in most records, active means well fitted curve in the direction sought with a large enough effect; inconclusive means small, poorly fitted or top-dose-only effect, or another doubt; inactive means no such curve, though single readings can be large; an effect the other way counts as inactive or inconclusive.

SMILES	HP1b binding inh	G9a block	Sfp inh	BAZ2B block	JMJD2A Tudor inh	Sfp PPTase conf	Sfp PPTase gel
O=c1[nH]c2ccc(Cl)cc2[nH]1	.	/	/	/	.	/	/
O=C(O)c1cc(=O)c2c3nc4ccccc4oc-3cc(=O)c2[nH]1	/	?	45µM	/	/	53µM	/
COc1ccc(CNc2nc(Cl)nc3nc[nH]c23)cc1	.	/	/	/	.	/	/
COc1ccc2[nH]c(S(=O)Cc3ncc(C)c(OC)c3C)nc2n1 (stereo not given)	/	?	45µM	/	/	19µM	/
COc1ccc(CCNC(=O)c2oc3ccc(OC)cc3c2C)cc1	.	/	.	.	.	/	/
CC(Oc1ccc(Cl)cc1Cl)C(=O)Nc1cccc(O)c1 (stereo not given)	.	?	.	.	.	/	/
Cc1ccc(C(C)C)c(OCCNC(=S)Nc2cccc3ccccc23)c1	.	.[12.7 µM]	.	.	.	/	/
CCOC(=O)c1cc(-c2ccco2)nc2c1c(C)nn2CCC#N	.	11µM	28µM	.	.	47µM	.
Nc1cccnc1Sc1cccc(Cl)c1	.	.	3.2µM	.	.	19µM	/
CN1CCc2cccc3c2[C@@H]1Cc1ccc(O)c(O)c1-3	?	2µM	63µM	35µM	13µM	59µM	56µM
O=C(O)c1ccc(CSc2nnc(-c3ccco3)o2)cc1	.	.	.	.	.	/	/
Cc1ccn2c(Nc3ccc4c(c3)OCO4)c(-c3ccccn3)nc2c1	50µM	?	2.8µM	13µM	13µM	?	.
O=c1oc2ccccc2n1Cc1ccccc1Cl	.	.	.	.	.	/	/
CCOc1ccc(NC(=O)c2cn(-c3ccc(OCC)cc3)c(=O)c3cc(OC)c(OC)cc23)cc1	.	.	.	.	.	/	/
c1ccc(CN2CCN(c3nc(N4CCOCC4)c4ccccc4n3)CC2)cc1	.	/	/	/	.	/	/
C=CCn1c(SCc2cc(=O)n3ccsc3n2)nnc1C1CCCCC1	.	.[12.7 µM]	.	.	.	/	/
Cc1cc(C(C)(C)C)cc(C)c1S(=O)(=O)N1CC(=O)Nc2ccccc21	.	?	.	.	.	/	/
Cc1cc(C)nc(SCNC(=O)c2ccccc2)n1	.	10µM	7.9µM	.	?	53µM	.
O=C(CC(SCc1ccco1)c1ccc(O)cc1)c1cccs1 (stereo not given)	?	.	56µM	?	?	7.4µM	.
CCOC(=O)c1c(-c2ccc(C)o2)csc1NC(=O)COC(=O)c1cccs1	.	10µM	10µM	.	.	21µM	?
COC(=O)c1ccc(/C=N/Nc2nc(-c3ccccc3)cs2)cc1	.	?	.	.	.	/	/
COc1cccc(CNc2cccc3cccnc23)c1O	.	?	4.5µM	?	45µM	21µM	.
CC(C)CC(=O)Nc1nnn(C)n1	.	?	.	.	.	/	/
Cc1ccc(NCc2ccc(O)c3ncccc23)cc1	?	5µM	3.5µM	.	8.9µM	?	/
O=C(NNc1ccccc1C(F)(F)F)c1sccc1Cl	.	/	/	/	.	/	/
On1c2c(c3c4nonc4ccc31)CCCC2	/	?	45µM	?	/	66µM	/
O=C1CN(CC(=O)N2CCOCC2)c2ccccc2O1	/	.[2.33 µM]	3.5µM	?	/	.	/
CCCCCNC(=O)c1ccc2c(=O)n(CCCOCC)c(=S)[nH]c2c1	.	.	.	.	.	/	/
COC(=O)C1=C(C)NC(C)=C(C(=O)OCC(C)C)C1c1ccccc1[N+](=O)[O-] (stereo not given)	16µM	11µM	40µM	/	20µM	37µM	/
